Measurements reported in PubChem BioAssay (NCATS).
Where “and” joins values, the source holds several entries; their conditions need not be identical. Equal entries are not always repeated. Inconclusive results are not listed. Where a call stands in place of a potency, no number is given. A structure can be active in one record and inactive in another. A number with no mark means an inactive call. Calls of active or inactive are those of the source. Calls follow the shape of the dose curve; as a rule, active = well fitted inhibition curve with a large enough effect; inconclusive = small, poorly fitted or top-dose-only effect; inactive = flat fitted curve, though single readings scatter. Peptide text beside a SMILES is read from it.
Also: nearly all actives have a fitted effect of over 60% in size.
Potency is read from the fitted curve at half-maximal effect.

Each compound was assayed on TAB165 (assay: qHTS profiling for inhibitors of Plasmodium falciparum proliferation (AID 504749)). Settings: P. falciparum in erythrocytes, SYBR Green DNA, 72 h; series mostly up to 28.7 µM.
Summary of the method: (§1)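 Quantitative HTS: compounds pinned into medium, infected erythrocytes added (0.3% parasitemia, 2.5% hematocrit), 72 h culture at 37 C under 5% CO2. Saponin/Triton lysis with SYBR Green I, overnight RT, then fluorescence read.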
With `Cc1cc2cc3c(C)cc(=O)oc3c(C)c2o1` the Potency was “inactive”.
In the case of `COc1ccc2cc([C@H](C)C(=O)O)ccc2c1`, the Potency is reported as “inactive”.
With `Cc1ccc(C)c(OCCCC(C)(C)C(=O)O)c1` the Potency was “inactive”.
In the case of `CS(=O)(=O)OCCCCOS(C)(=O)=O`, the Potency is reported as “inactive”.
With `CCC1=C(C)CN(C(=O)NCCc2ccc(S(=O)(=O)NC(=O)NC3CCC(C)CC3)cc2)C1=O` (centres undefined) the Potency was “inactive”.
`O=C(O)CCNC(=O)c1ccc(N=Nc2ccc(O)c(C(=O)O)c2)cc1` was tested, and the Potency was “inactive”.
For `Cc1c(C(=O)NN2CCCCC2)nn(-c2ccc(Cl)cc2Cl)c1-c1ccc(Cl)cc1`, the Potency was 10 µM (active).
`Cn1c(NCCN(CCO)CCCc2ccc([N+](=O)[O-])cc2)cc(=O)n(C)c1=O` was tested, and the Potency was “inactive”.
In the case of `CCN(CCO)CCCC(C)Nc1ccnc2cc(Cl)ccc12` (centres undefined), the Potency is reported as “inactive”.
With `CN(C)C(=O)COC(=O)Cc1ccc(OC(=O)c2ccc(N=C(N)N)cc2)cc1` the Potency was “inactive”.
`COC(=O)[C@H](Cc1ccccc1)NC(=O)[C@@H](N)CC(=O)O` (H-Asp-Phe-OMe) was tested, and the Potency was “inactive”.
In the case of `CC1(C)CCC(C)(C)c2cc(NC(=O)c3ccc(C(=O)O)cc3)ccc21`, the Potency is reported as “inactive”.
`COC(=O)C1=C(C)NC(C)=C(C(=O)OCCCN2CCC(c3ccccc3)(c3ccccc3)CC2)C1c1cccc([N+](=O)[O-])c1` (centres undefined) was tested, and the Potency was 2.82 µM (active).
For `O=C(NC(Cc1cc(=O)[nH]c2ccccc12)C(=O)O)c1ccc(Cl)cc1` (centres undefined), the Potency was “inactive”.
With `CN(c1nccc(=O)[nH]1)C1CCN(c2nc3ccccc3n2Cc2ccc(F)cc2)CC1` the Potency was “inactive”.
For `Cc1cc2c(s1)Nc1ccccc1N=C2N1CCN(C)CC1`, the Potency was “inactive”.
For `Cc1ncc([N+](=O)[O-])n1CC(C)O` (centres undefined), the Potency was “inactive”.
In the case of `CNC[C@H](O)c1ccc(O)c(O)c1`, the Potency is reported as “inactive”.
For `Clc1ccc(C(Cn2ccnc2)OCc2ccsc2Cl)c(Cl)c1` (centres undefined), the Potency was 1 µM (active).

The compounds below were run on W2 in the same assay as above. Settings: P. falciparum in erythrocytes, SYBR Green DNA, 72 h; series mostly up to 28.7 µM.
Summary of the method: as §1
For `Cc1cc2cc3c(C)cc(=O)oc3c(C)c2o1`, the Potency was “inactive”.
In the case of `Cc1ccc(C)c(OCCCC(C)(C)C(=O)O)c1`, the Potency is reported as “inactive”.
With `CCC[C@@H]1C[C@@H](C(=O)N[C@@H]([C@H]2O[C@H](SC)[C@H](O)[C@@H](O)[C@H]2O)[C@@H](C)O)N(C)C1` the Potency was 0.338 µM (active).
In the case of `CS(=O)(=O)OCCCCOS(C)(=O)=O`, the Potency is reported as “inactive”.
In the case of `CCC1=C(C)CN(C(=O)NCCc2ccc(S(=O)(=O)NC(=O)NC3CCC(C)CC3)cc2)C1=O` (centres undefined), the Potency is reported as “inactive”.
For `O=C(O)CCNC(=O)c1ccc(N=Nc2ccc(O)c(C(=O)O)c2)cc1`, the Potency was “inactive”.
For `Cc1c(C(=O)NN2CCCCC2)nn(-c2ccc(Cl)cc2Cl)c1-c1ccc(Cl)cc1`, the Potency was 6.75 µM (active).
With `CCN(CCO)CCCC(C)Nc1ccnc2cc(Cl)ccc12` (centres undefined) the Potency was “inactive”.
With `CN(C)C(=O)COC(=O)Cc1ccc(OC(=O)c2ccc(N=C(N)N)cc2)cc1` the Potency was “inactive”.
In the case of `COC(=O)[C@H](Cc1ccccc1)NC(=O)[C@@H](N)CC(=O)O` (H-Asp-Phe-OMe), the Potency is reported as “inactive”.
For `CC1(C)CCC(C)(C)c2cc(NC(=O)c3ccc(C(=O)O)cc3)ccc21`, the Potency was “inactive”.
With `COC(=O)C1=C(C)NC(C)=C(C(=O)OCCCN2CCC(c3ccccc3)(c3ccccc3)CC2)C1c1cccc([N+](=O)[O-])c1` (centres undefined) the Potency was 3.38 µM (active).
With `O=C(NC(Cc1cc(=O)[nH]c2ccccc12)C(=O)O)c1ccc(Cl)cc1` (centres undefined) the Potency was “inactive”.
With `CN(c1nccc(=O)[nH]1)C1CCN(c2nc3ccccc3n2Cc2ccc(F)cc2)CC1` the Potency was 12 µM (active).
For `Cc1cc(=O)oc2cc(O)ccc12`, the Potency was “inactive”.
For `Cc1ncc([N+](=O)[O-])n1CC(C)O` (centres undefined), the Potency was “inactive”.
For `CNC[C@H](O)c1ccc(O)c(O)c1`, the Potency was “inactive”.
`Clc1ccc(C(Cn2ccnc2)OCc2ccsc2Cl)c(Cl)c1` (centres undefined) was tested, and the Potency was 1.69 µM (active).

These compounds were tested on CRL-7250 (assay: Cytotoxic Profiling of Annotated Libraries Using Quantitative High-Throughput Screening (AID 1296008)). Settings: Five cell lines viability, CellTiter-Glo ATP luminescence, 48-72 h; max response: hits give low values.
Summary of the method: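 Compounds were pin-transferred onto cells and incubated 48 or 72 hr at 37 degree Celsius, 95% humidity. CellTiter-Glo was added, plates sat 10 min at room temperature, then ATP-coupled luminescence was imaged as the viability read-out.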
`Cc1cc2cc3c(C)cc(=O)oc3c(C)c2o1` was tested, and the max response was 4.53% and -2.29%.
For `CN(C)[C@@H](CCOc1cccc2ccccc12)c1ccccc1`, the max response was -9.42% and the outcome was “inactive”.
For `COc1ccc2cc([C@H](C)C(=O)O)ccc2c1`, the max response was -17% and 0.0913% and -30.7%.
`COc1cc(C(C)=O)ccc1OCCCN1CCC(c2noc3cc(F)ccc23)CC1` was tested, and the max response was -1.04% and the outcome was “inactive”.
For `Cc1ccc(C)c(OCCCC(C)(C)C(=O)O)c1`, the max response was -2.44% and the outcome was “inactive”.
`CCC[C@@H]1C[C@@H](C(=O)N[C@@H]([C@H]2O[C@H](SC)[C@H](O)[C@@H](O)[C@H]2O)[C@@H](C)O)N(C)C1` was tested, and the max response was -16.2% and the outcome was “inactive”.
In the case of `Clc1ccc(C(Cn2ccnc2)OCc2ccc(Sc3ccccc3)cc2)c(Cl)c1` (centres undefined), the max response is reported as -3.19% and the outcome is reported as “inactive”.
In the case of `CS(=O)(=O)OCCCCOS(C)(=O)=O`, the max response is reported as -2.55% and the outcome is reported as “inactive”.
For `CC(=O)NC[C@H]1CN(c2ccc(N3CCOCC3)c(F)c2)C(=O)O1`, the max response was -4.05% and the outcome was “inactive”.
With `CC1=C(C)C(=O)C(C(CCCCCC(=O)O)c2ccccc2)=C(C)C1=O` (centres undefined) the Potency was 5.31 µM (active) and the max response was 0.243%.
`COc1cc2nc(N3CCN(C(=O)C4CCCO4)CC3)nc(N)c2cc1OC` (centres undefined) was tested, and the max response was -10.4% and the outcome was “inactive”.
For `CCC1=C(C)CN(C(=O)NCCc2ccc(S(=O)(=O)NC(=O)NC3CCC(C)CC3)cc2)C1=O` (centres undefined), the max response was 0.534% and 4.01% and the outcome was “inactive”.
For `Clc1ccc(C(Cn2ccnc2)OCc2c(Cl)cccc2Cl)c(Cl)c1` (centres undefined), the max response was -2.52% and the outcome was “inactive”.
In the case of `O=C(O)CCNC(=O)c1ccc(N=Nc2ccc(O)c(C(=O)O)c2)cc1`, the max response is reported as -3.32% and the outcome is reported as “inactive”.
`Cc1nc(-c2ccc(OCC(C)C)c(C#N)c2)sc1C(=O)O` was tested, and the max response was 2.28% and the outcome was “inactive”.
`Cc1c(C(=O)NN2CCCCC2)nn(-c2ccc(Cl)cc2Cl)c1-c1ccc(Cl)cc1` was tested, and the max response was -1.95% and the outcome was “inactive”.
With `Cn1c(NCCN(CCO)CCCc2ccc([N+](=O)[O-])cc2)cc(=O)n(C)c1=O` the max response was -8.35% and the outcome was “inactive”.
For `CCN(CCO)CCCC(C)Nc1ccnc2cc(Cl)ccc12` (centres undefined), the max response was -6.76% and 0.809% and the outcome was “inactive”.
In the case of `CN(C)C(=O)COC(=O)Cc1ccc(OC(=O)c2ccc(N=C(N)N)cc2)cc1`, the outcome is reported as “inactive”.
For `CC(=O)Nc1ccc(O)cc1`, the max response was -5.95% and the outcome was “inactive”.
In the case of `COC1=C(OC)C(=O)C(CCCCCCCCCCO)=C(C)C1=O`, the max response is reported as -2.47% and the outcome is reported as “inactive”.
`COC(=O)[C@H](Cc1ccccc1)NC(=O)[C@@H](N)CC(=O)O` (H-Asp-Phe-OMe) was tested, and the max response was 3.9% and the outcome was “inactive”.
In the case of `CC1(C)CCC(C)(C)c2cc(NC(=O)c3ccc(C(=O)O)cc3)ccc21`, the max response is reported as 0.132%.
With `COC(=O)C1=C(C)NC(C)=C(C(=O)OCCCN2CCC(c3ccccc3)(c3ccccc3)CC2)C1c1cccc([N+](=O)[O-])c1` (centres undefined) the max response was -3.52%.
In the case of `O=C(NCC1CCCCN1)c1cc(OCC(F)(F)F)ccc1OCC(F)(F)F` (centres undefined), the max response is reported as -77.3% and the outcome is reported as “inactive”.
For `CCCS(=O)c1ccc2nc(NC(=O)OC)[nH]c2c1` (centres undefined), the Potency was 21.1 µM (active) and the max response was -27.5%.
With `O=C(NC(Cc1cc(=O)[nH]c2ccccc12)C(=O)O)c1ccc(Cl)cc1` (centres undefined) the max response was -2.81% and the outcome was “inactive”.
In the case of `CCN(CC)C(=S)SSC(=S)N(CC)CC`, the Potency is reported as 0.105 µM (active) and the outcome is reported as “inactive”.
For `CN(c1nccc(=O)[nH]1)C1CCN(c2nc3ccccc3n2Cc2ccc(F)cc2)CC1`, the max response was -35.3% and -24.5% and the outcome was “inactive”.
In the case of `Cc1cc2c(s1)Nc1ccccc1N=C2N1CCN(C)CC1`, the outcome is reported as “inactive”.
With `CC1=C(C(=O)O)N2C(=O)[C@@H](NC(=O)[C@H](N)C3=CCC=CC3)[C@H]2SC1` the max response was -13.1% and the outcome was “inactive”.
`Cc1cc(=O)oc2cc(O)ccc12` was tested, and the max response was 4.43% and 2.39%.
With `CN(C)c1ccc(O)c2c1C[C@H]1C[C@H]3[C@H](N(C)C)C(=O)C(C(N)=O)=C(O)[C@@]3(O)C(=O)C1=C2O` the max response was -30% and the outcome was “inactive”.
In the case of `Cc1cccc(CN2CCN(C(c3ccccc3)c3ccc(Cl)cc3)CC2)c1` (centres undefined), the max response is reported as -2.17% and the outcome is reported as “inactive”.
With `Cc1ncc([N+](=O)[O-])n1CC(C)O` (centres undefined) the max response was -19.5% and the outcome was “inactive”.
`CNC[C@H](O)c1ccc(O)c(O)c1` was tested, and the max response was -3.3% and -3.53%.
In the case of `Clc1ccc(C(Cn2ccnc2)OCc2ccsc2Cl)c(Cl)c1` (centres undefined), the max response is reported as 1.94% and the outcome is reported as “inactive”.
Work on `COC(=O)N[C@H](C(=O)N[C@@H](Cc1ccccc1)[C@@H](O)CN(Cc1ccc(-c2ccccn2)cc1)NC(=O)[C@@H](NC(=O)OC)C(C)(C)C)C(C)(C)C` yielded a max response of -0.779%.
